The values below come from PubChem BioAssay (EPA / NIEHS).

Values joined by “and” are separate entries in the source; they are usually repeats but may differ in a detail not shown here. Identical values can stand only once. Inconclusive results are not listed. Where a structure was tested more than once in an assay, its records may differ in their call. Active and inactive are the calls of the source. How the source made its calls: active means hit-call score of the fitted dose curve at least 0.9, where 1 is the maximum; inconclusive means response in the unintended direction; inactive means score below 0.9.

Chain of Nuclear receptor subfamily 1 group I member 2 (Mus musculus) (O54915 whole entry, looked up): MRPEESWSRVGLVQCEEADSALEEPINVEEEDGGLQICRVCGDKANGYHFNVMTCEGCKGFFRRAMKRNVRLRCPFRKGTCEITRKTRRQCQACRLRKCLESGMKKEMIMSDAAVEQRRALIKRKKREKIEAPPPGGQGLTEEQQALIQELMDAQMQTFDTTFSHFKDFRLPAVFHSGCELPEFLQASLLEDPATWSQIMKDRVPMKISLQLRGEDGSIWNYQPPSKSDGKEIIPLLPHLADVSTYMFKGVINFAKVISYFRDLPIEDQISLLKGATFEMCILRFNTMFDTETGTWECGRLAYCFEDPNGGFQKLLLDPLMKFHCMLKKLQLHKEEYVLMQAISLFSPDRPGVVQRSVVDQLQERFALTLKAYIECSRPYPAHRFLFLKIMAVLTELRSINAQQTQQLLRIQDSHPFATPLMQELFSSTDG

For the assay, the target named is Nuclear receptor subfamily 1 group I member 2 (Mus musculus) (UniProt O54915). As to the kind of experiment: ATG_mPXR_XSP2: Attagene TRANS-FACTORIAL Multi-Species (XSP1) HepG2 Assay for mouse Pregnane X Receptor (PXR) (AID 2283831). How it is done:
ATG_XSP2_multi-species_TRANS is a cell-based, multiplexed assay created by modifying the existing Attagene TRANS-FACTORIAL system to include a panel of nuclear receptors from some or all the following species: human (Homo sapiens), mouse (Mus musculus), frog (Xenopus laevis), zebrafish (Danio rerio), chicken (Gallus gallus), and turtle (Chrysemys picta). The ECOTOX-FACTORIAL format uses HepG2, a human liver cell line, with measurements taken at 24 hours after chemical dosing in a 24-well plate. Xsp2 included 3 nM 6-alpha-fluorotestosterone and 1.5 nM norgestrel to stimulate the androgen receptor.ATG_mPXR_XSP2 is one of 29 assay components measured or calculated from the ATG_XSP2_multi-species_TRANS assay. It is designed to make measurements of mRNA induction, a form of inducible reporter, as detected with fluorescence intensity signals by Reverse transcription polymerase chain reaction (RT-PCR) and Capillary electrophoresis technology.The assay endpoint ATG_mPXR_XSP2 was analyzed in the positive analysis fitting direction relative to DMSO as the negative control and baseline of activity. Using a type of inducible reporter, measures of mRNA for gain-of-signal activity can be used to understand the reporter gene at the transcription factor-level as they relate to the gene PXR. Furthermore, this assay endpoint can be referred to as a primary readout, because this assay has produced multiple assay endpoints where this one serves a reporter gene function. To generalize the intended target to other relatable targets, this assay endpoint is annotated to the nuclear receptor intended target family, where the subfamily is non-steroidal.
Human liver HepG2 cells are transiently transfected with multiple reporter transcription units (MRTUs) in 6-well plates using FuGene 6 reagent (Roche; 3 ml FuGene/1 mg DNA). The MRTU constructs are regulated by a cis-regulating element (promoter). […] A major difference between the CIS and TRANS system is that in CIS activities of endogenous TFs are measured, whereas the TRANS assay evaluates changes in activities of exogenous, chimeric NR-Gal4 proteins. […] At the end of 24 hour incubation, total RNA was isolated using TriZol reagent (Invitrogen). The isolated RNA is then reverse-transcribed using oligo(dT) primer and Mo-MLV reverse transcriptase (Invitrogen) with DNAse I (Ambion) treatment for 30 min. The one-tenth of the produced cDNA was amplified by PCR using Taq DNA polymerase (Invitrogen) and two reporter sequence-specific primers. The PCR products were fluorescently labeled by primer extension with 6-arboxyfluorescein (6-FAM) 5'-labeled reporter sequence-specific primer (2 min at 95 C, 20 s at 68 C and 10 min at 72 C) and these products were digested with 5U of HpaI (New England Biolabs) for 2h at 37 C. The fragments were purified using Qiaquick PCR columns (Qiagen), analyzed on an ABI 3130xL genetic analyzer (Applied Biosystems) with peak positions identified by using a set of X-rhodamine (ROX)-labeled MapMarker1000 molecular weight standards (BioVentures). The raw capillary electrophoresis data was processed using Attagraph software (Attagene).
Turning to `CC1(C)CCC(Cc2ccc(Cl)cc2)C1(O)Cn1cncn1` (configuration not stated), the AC50 (usually the concentration at which the activity in the assay is half-maximal) is 2.82 µM (active). Same read-out and setting: in the case of `C[C@]12CC[C@H](O)CC1=CC[C@@H]1[C@@H]2CC[C@]2(C)C(=O)CC[C@@H]12` it was 6.42 µM (active) and 5.9 µM (active). As to `Oc1ccc(-c2ccccc2)cc1`, the compound was called inactive. Consider `CC(C)(C)CC(C)(C)c1ccc(O)cc1`, for which the call was inactive. Consider `Oc1c(I)cc(I)cc1I`, for which the AC50 is 56.6 µM (active) and the compound was classed as inactive.

In the case of `CC(C)(C)c1cc(O)ccc1O`, the compound was classed as inactive. As to `CC(C)C1CCC(Cc2ccc(Cl)cc2)C1(O)Cn1cncn1` (configuration not stated), the AC50 is 715 nM (active) and 257 nM (active). On the same count and under the same terms, with `Clc1ccc(C2(Cn3cncn3)CC(Br)CO2)c(Cl)c1` (configuration not stated) the figure was 3.32 µM (active) and 1.59 µM (active); with `CC12CC1(C)C(=O)N(c1cc(Cl)cc(Cl)c1)C2=O` (configuration not stated), 8.41 µM (active) and 6.41 µM (active); with `O=S(=O)(c1ccc(Cl)cc1)c1ccc(Cl)cc1`, 4.34 µM (active) and 2.83 µM (active). Regarding `CC(=O)C=C(C)C`, the compound was classed as inactive.
